Most compounds without a hit are left out; they make up all but 2.8% or so of the library.
Platelet DG rel – platelet dense granule release activity; human platelet-rich plasma, SFLLRN dense granule ATP release, luminescence; actives 0.22% (n = 300,000); inhibition, %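 (compounds screened at 7.5 µM in platelet-rich plasma)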;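 active = mean replicate score, as percent of positive control, at or above 50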
HSP90 refold inh – blocks HSP90-mediated luciferase refolding in reticulocyte lysate; Rabbit reticulocyte lysate, luciferase refolding luminescence, 3 h; inhibition, % at 5.6 µM; actives 0.91% (n = 290,000); AID 1789;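 active = inhibition above the screen-wide mean plus 3 SD, computed separately per campaign, cut at about 16% in these data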;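 note: inhibitors lower the luminescence because luciferase stays unfolded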
SENP8 block-1 – inhibitors of human SENP8 protease; actives 1.2% (n = 330,000); purified SENP8, Z-RLRGG-aminoluciferin cleavage, luminescence; Q96LD8; inhibition, % at 10 µM; AID 2540; in the data active = inhibition above about 50%
Target sequence (Q96LD8 whole entry, looked up): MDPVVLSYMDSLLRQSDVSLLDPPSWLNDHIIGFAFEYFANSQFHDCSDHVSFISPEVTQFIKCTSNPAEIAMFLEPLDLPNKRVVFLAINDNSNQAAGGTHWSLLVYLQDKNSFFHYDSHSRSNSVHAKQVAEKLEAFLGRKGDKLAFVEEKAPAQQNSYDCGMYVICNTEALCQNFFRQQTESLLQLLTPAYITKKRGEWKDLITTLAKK
SENP8 block-2 – inhibitors of human SENP8 protease | Q96LD8 | recombinant SENP8, Nedd8 substrate fluorescence | inhibition, % at 20 µM | actives 0.64% (n = 360,000); in the data active = inhibition mostly above about 40%, no sharp cut-off; inactive = mostly below about 27%
SENP7 inh – SENP7 protease inhibition. Q9BQF6. recombinant SENP7, Z-RLRGG-aminoluciferin luminescence, 40 min. inhibition, % at 5 µM. actives 1.5% (n = 330,000). AID 434973;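 active = inhibition above about 50% at the single test dose, limit read from the data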
Target sequence (Q9BQF6 706-1050 limits assumed): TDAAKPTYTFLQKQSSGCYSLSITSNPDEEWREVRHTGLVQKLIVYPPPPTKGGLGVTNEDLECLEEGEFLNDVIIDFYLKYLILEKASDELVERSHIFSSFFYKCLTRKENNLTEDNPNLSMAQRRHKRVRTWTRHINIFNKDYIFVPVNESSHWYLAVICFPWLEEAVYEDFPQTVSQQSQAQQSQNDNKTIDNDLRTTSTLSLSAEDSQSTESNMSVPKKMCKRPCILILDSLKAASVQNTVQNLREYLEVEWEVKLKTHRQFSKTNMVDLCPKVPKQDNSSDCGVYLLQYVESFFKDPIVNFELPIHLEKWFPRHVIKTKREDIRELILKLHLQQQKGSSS
SENP6 block – SENP6 protease inhibition; Q9GZR1; AID 2599; Recombinant SENP6 catalytic domain, aminoluciferin luminescence; inhibition, % at 10 µM; actives 1.8% (n = 330,000);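 active = inhibition above about 50% at the single tested dose, limit read from the data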
A number is an active result.

Results for Nn1cnnc1N/N=C/c1cc(Br)cc(Br)c1O ?
Platelet DG rel: inactive; HSP90 refold inh: 68; SENP8 block-1: inactive; SENP8 block-2: inactive; SENP7 inh: inactive; SENP6 block: inactive

Results for CCOc1ccccc1NC(=O)Nc1ccc(Cl)cc1 ?
Platelet DG rel: inactive; HSP90 refold inh: inactive; SENP8 block-1: 52; SENP8 block-2: inactive; SENP7 inh: 72; SENP6 block: 83

What do the screens show for `CC(=O)N(C1=C(N)C(=O)c2ccccc2C1=O)c1ccccc1`?
Platelet DG rel: inactive; HSP90 refold inh: inactive; SENP8 block-1: inactive; SENP8 block-2: 62; SENP7 inh: inactive; SENP6 block: inactive

Results for NC(=O)c1ccccc1N/C=C/C(=O)c1ccc(Cl)cc1Cl ?
Platelet DG rel: 52; HSP90 refold inh: inactive; SENP8 block-2: inactive

How did COc1ccc(NC(=O)O/N=C/c2ccc(Br)cc2)cc1 do in these assays?
Platelet DG rel: inactive; HSP90 refold inh: inactive; SENP8 block-1: inactive; SENP8 block-2: inactive; SENP7 inh: inactive; SENP6 block: inactive

Results for Cc1cc(C)c(C(=O)Nc2ccc3c(c2)OCCO3)c(C)c1 ?
SENP8 block-2: inactive

How did Oc1ccc(N2Cc3ccccc3C2)cc1 do in these assays?
Platelet DG rel: inactive; HSP90 refold inh: inactive; SENP8 block-1: inactive; SENP8 block-2: inactive; SENP7 inh: inactive; SENP6 block: inactive

What do the screens show for `CCOC(=O)C1=C(COC(=O)Cc2c(F)cccc2Cl)NC(=O)NC1C` (stereo unspecified)?
SENP8 block-1: inactive; SENP8 block-2: inactive; SENP7 inh: inactive; SENP6 block: inactive

Results for CCCCn1c(N)c(N(Cc2ccccc2OC)C(=O)C(C)Oc2ccc(Cl)cc2)c(=O)[nH]c1=O (stereo unspecified) ?
Platelet DG rel: 53; HSP90 refold inh: inactive; SENP8 block-1: inactive; SENP8 block-2: inactive; SENP7 inh: inactive; SENP6 block: inactive

Results for COc1ccc(C(=O)NCCCNC(=O)c2cnccn2)cc1 ?
HSP90 refold inh: inactive; SENP8 block-1: inactive; SENP8 block-2: inactive; SENP7 inh: inactive; SENP6 block: inactive

How did COc1ccc(-c2oc3cc(OC(C)=O)cc(OC(C)=O)c3c(=O)c2OC)cc1 do in these assays?
SENP8 block-2: inactive

How did Cc1ccc(S(=O)(=O)NNC(=O)c2ccoc2C)cc1 do in these assays?
Platelet DG rel: inactive; HSP90 refold inh: inactive; SENP8 block-1: inactive; SENP8 block-2: inactive; SENP7 inh: inactive; SENP6 block: inactive

Results for NC(=O)C1CCN(C2=C(NS(=O)(=O)c3ccc(Br)cc3)C(=O)c3ccccc3C2=O)CC1 ?
Platelet DG rel: inactive; HSP90 refold inh: inactive; SENP8 block-1: inactive; SENP8 block-2: 41; SENP7 inh: inactive; SENP6 block: inactive

Results for Cc1ccn2cc(-c3ccc(O)c(O)c3)nc2c1 ?
Platelet DG rel: inactive; HSP90 refold inh: inactive; SENP8 block-1: 56; SENP8 block-2: inactive; SENP7 inh: 67; SENP6 block: 67

How did CC1(C)CC(CCNC(=O)CCl)(c2ccccc2)CCO1 (stereo unspecified) do in these assays?
Platelet DG rel: inactive; HSP90 refold inh: inactive; SENP8 block-1: inactive; SENP8 block-2: inactive; SENP7 inh: inactive; SENP6 block: inactive

Results for CC(NS(C)(=O)=O)C(c1cccs1)N1CCN(Cc2ccccc2)CC1 (stereo unspecified) ?
Platelet DG rel: 65; HSP90 refold inh: inactive; SENP8 block-1: inactive; SENP8 block-2: inactive; SENP7 inh: inactive; SENP6 block: inactive

How did Cc1cnc(C)c(N2CCN(Cc3nc(-c4ccccc4)no3)CC2)n1 do in these assays?
Platelet DG rel: 49.6; HSP90 refold inh: inactive; SENP8 block-1: inactive; SENP8 block-2: inactive; SENP7 inh: inactive; SENP6 block: inactive

Results for C[C@@]12CCC3[C@@](CCC4[C@@]3(C)CCC[C@@]4(C)C(=O)N3CCCCC3)(CC1=O)C2 (stereo partly specified) ?
SENP8 block-1: inactive; SENP8 block-2: inactive; SENP7 inh: inactive; SENP6 block: inactive

What do the screens show for `CN1CCN(c2ncnc3c2cnn3-c2ccc(Cl)cc2)CC1`?
Platelet DG rel: inactive; HSP90 refold inh: 42; SENP8 block-1: inactive; SENP8 block-2: inactive; SENP7 inh: inactive; SENP6 block: inactive

What do the screens show for `CCC(CO)Nc1ncnc2c1cnn2-c1ccc(Cl)cc1` (stereo unspecified)?
Platelet DG rel: inactive; HSP90 refold inh: 27; SENP8 block-1: inactive; SENP8 block-2: inactive; SENP7 inh: inactive; SENP6 block: inactive

How did C[n+]1cccc2ccc3c(c21)OC(N)=C(C#N)C3c1ccccc1 (stereo unspecified) do in these assays?
Platelet DG rel: inactive; HSP90 refold inh: inactive; SENP8 block-1: inactive; SENP8 block-2: inactive; SENP7 inh: inactive; SENP6 block: inactive

How did CCc1ccc(C(=O)COC(=O)CNC(=O)c2ccco2)cc1 do in these assays?
Platelet DG rel: 51; HSP90 refold inh: inactive; SENP8 block-1: inactive; SENP8 block-2: inactive; SENP7 inh: inactive; SENP6 block: inactive

What do the screens show for `CCOc1cc(/C=N/NC(=O)N/N=C/c2ccc(O)c(OCC)c2)ccc1O`?
Platelet DG rel: 58; SENP8 block-1: inactive; SENP7 inh: inactive; SENP6 block: inactive

What do the screens show for `COC(CNC(=O)CCc1c(C)nc2c(-c3ccccc3)c(C)nn2c1C)OC`?
Platelet DG rel: inactive; HSP90 refold inh: inactive; SENP8 block-1: inactive; SENP8 block-2: inactive; SENP7 inh: inactive; SENP6 block: inactive

What do the screens show for `CCC(C)OC(=O)C1=C(C)OC23OC(N)=C(C#N)C12C(=O)c1ccccc13` (stereo unspecified)?
Platelet DG rel: 50; HSP90 refold inh: inactive; SENP8 block-1: inactive; SENP8 block-2: inactive; SENP7 inh: inactive; SENP6 block: inactive

How did COc1ccc(C)cc1Nc1nc(N)c2ccccc2n1 do in these assays?
Platelet DG rel: inactive; HSP90 refold inh: inactive; SENP8 block-1: inactive; SENP8 block-2: inactive; SENP7 inh: inactive; SENP6 block: inactive

Results for CN1CCSc2ccc(C(=O)Nc3cccc(F)c3)cc21 ?
Platelet DG rel: inactive; HSP90 refold inh: inactive; SENP8 block-1: 83; SENP8 block-2: inactive; SENP7 inh: 90; SENP6 block: 94

Results for O=C(Nc1cccc(S(=O)(=O)N2CCCCC2)c1)c1cc(=O)[nH]c2ccccc12 ?
SENP8 block-1: inactive; SENP8 block-2: inactive; SENP7 inh: inactive; SENP6 block: inactive

What do the screens show for `COc1ccc(/C=N/NC(=O)/C(=C/c2ccccc2)CCO)cc1`?
Platelet DG rel: inactive; HSP90 refold inh: inactive; SENP8 block-1: inactive; SENP8 block-2: inactive; SENP7 inh: inactive; SENP6 block: inactive

How did CN(CC(=O)Nc1ccc(F)c(F)c1F)C(=O)c1ccc(-n2cncn2)c([N+](=O)[O-])c1 do in these assays?
Platelet DG rel: inactive; SENP8 block-1: inactive; SENP8 block-2: inactive; SENP7 inh: inactive; SENP6 block: inactive

Compound activity as filed in PubChem BioAssay.
